High-throughput results: PubChem, National Center for Advancing Translational Sciences (NCATS)
Marburg entry inh: Marburg virus entry inhibition. Marburg virus pseudotyped entry inhibition, cell reporter. Potency, µM (series often up to 37.8 µM), for inactives: at the top dose activity change, negative = inhibition, actives largely listed as inhibitors. actives 1.8% (n = 300,000). AID 540276; calls by dose curve; tested in HEK293 cells; note: potency is the fitted concentration of half-maximal effect; % is set by controls: 0 for no effect and ±100 for the full control effect
AMA1 RON2 block: AMA1-RON2 (P. falciparum) interaction inhibition. AlphaScreen AMA1-biotinylated RON2 peptide binding. Potency, µM (highest dose often 58.2 µM), inactives show at the top dose activity change, negative = inhibition, actives largely listed as inhibitors. actives 0.2% (n = 360,000). AID 720542; active = well fitted inhibition curve with a large enough effect; inconclusive = small, poorly fitted or top-dose-only effect; inactive = no such curve, though single readings can be large or run the other way;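 note: potency is the fitted concentration of half-maximal effect; 0% = vehicle wells and -100% = peptide control; nearly all actives have a fitted effect of over 45% in size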
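AMA1 (3D7) with his tag at 25 nM final met compounds first, then biotinylated RON2 peptide at 25 nM; detection used donor plus acceptor beads, 10 µg/mL apiece, read by AlphaScreen after 30 min at room temperature.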
Lassa entry inh: Lassa virus entry inhibition | Lassa virus pseudotype entry inhibition, cell reporter | Potency, µM (series often up to 37.9 µM), for inactives: at the top dose activity change, negative = inhibition, actives largely listed as inhibitors | actives 1.2% (n = 300,000) | AID 540256; calls by dose curve; tested in HEK293 cells; note: potency is the fitted concentration of half-maximal effect; % is set by controls: 0 for no effect and ±100 for the full control effect; nearly all actives have a fitted effect of over 50% in size
Shiga toxin inh: Shiga toxin inhibition | Vero cells, Shiga toxin protein synthesis inhibition reporter | inhibition, % at 38.7 µM | actives 9.2% (n = 290,000) | AID 2315; in the data active = inhibition mostly above about 28%, no sharp cut-off; inactive = mostly below about 43%; note: 0% is about no effect
CHX counter: affects cycloheximide protein synthesis inhibition readout, counter-screen; cell reporter, cycloheximide protein synthesis inhibition counterscreen; max response, %; actives 12% (n = 300,000); in the data active = max response mostly above about 13%, no sharp cut-off; inactive = mostly below about 14%; note: read at 38.3 µM for the half of the compounds with a filed dose; 0% is about no effect
Numbers without * were called inactive; u = inconclusive; x = not tested or not shown; ! = not confirmed by another sample; [ ] = another dose, or the depositor's remark. Only a selection was taken, and hits are over-represented in it overall.

SMILES	Marburg entry inh	AMA1 RON2 block	Lassa entry inh	Shiga toxin inh	CHX counter
CCCc1ccc2oc(C(=O)NCCN3CCCC(C(N)=O)C3)c(C)c2c1 (stereo not given)	x	3%	x	-4	8
CCOC(=O)C1=CCN(S(=O)(=O)c2cccc(Cl)c2)C1c1ccc(F)cc1 (stereo not given)	x	11%	x	x	x
Clc1ccc(-c2nnc(-c3ccccc3Cl)o2)cc1	u	-23%	u	115*	46*
O=C(COc1ccc(Br)cc1Br)NC(=O)NC1CCCC1	u	5%	-9%	142*	59*
CSCc1nc2sc(C(=O)Nc3nc(C)cs3)c(C)c2c(=O)[nH]1	u	13%	27%[46.1 µM]	117	33*
COc1cc(C2C(C#N)=C(N)N(Nc3ccccc3)C3=C2C(=O)CC(C)(C)C3)ccc1OCc1cccc(F)c1 (stereo not given)	1.8µM*	10%	u	17	-2
O=C(Cn1nnc(-c2cccs2)n1)NCc1cccs1	-9%[46.1 µM]	-2%	x	11	65*
Cc1ccc(OCC(=O)Nc2ccc3nc(SCC(=O)N(C)c4ccccc4)sc3c2)cc1	u	x	4%[46.1 µM]	x	x
O=C(CS)Nc1ccc2ccccc2c1	20%[46.1 µM]	2%	2%	49	15
COc1cc(-c2cc(N3C(=O)Nc4ccccc4N3O)n[nH]2)cc(OC)c1OC	-2%	-20%	15%	-8	-2
N/C(=N\OC(=O)c1cccs1)c1ccc(Cl)cc1	x	17%	x	135*	55*
CCCOC(=O)c1ccc(NC(=O)CCOc2ccccc2)cc1	-20%	-5%	-16%	22	13*
Cc1ccsc1/C=N/NC(=O)c1sccc1C	u	-5%	u	95*	53*
CN(C)C(CNC(=O)CCc1nc2sc3c(c2c(=O)[nH]1)CCCC3)c1ccccc1 (stereo not given)	10µM*	-8%	0%	x	x
CNC(=S)Nc1ccc(Nc2ccccc2)cc1	-16%	0%	1%	26	20*
CC1(C(=O)NS(=O)(=O)c2ccccc2Cl)CCN1C(=O)CCc1ccccc1 (stereo not given)	x	43%	x	x	x
Nc1cn(C2OC(CO)C(O)C2O)c(=O)[nH]c1=O (stereo not given)	x	8%	x	-12	-3
O=C(O)C1=C[C@H](c2ccc3c(c2)OCO3)C[C@H](OCc2ccc(CO)cc2)O1	x	25%	x	x	x
Cc1ccc(C)c(NC(=O)CSc2nnc(-c3n[nH]c4ccccc34)o2)c1	u	13%	2%	-2	-1
Brc1ccc(OCCOCCN2CCOCC2)cc1	13%	1%	3%	22	-3
CC1(C(=O)NS(=O)(=O)C2CC2)CCN(C(=O)c2ccc(F)cc2Cl)C1 (stereo not given)	x	0%	x	x	x
Cc1ccc(SC[C@H](CC(C)C)N2CCN(CCc3ccccc3)CCC2=O)cc1	x	-21%	x	43*	52*
Fc1cc(Br)ccc1NC(=S)NCCc1ccccc1	-2%	33%	8%	139*	46*
N#Cc1ccsc1NC(=O)c1ccc2ncsc2c1	x	-16%	x	x	x
COCC=CC1=CC2=CC(=O)C(C)(OC(=O)c3cnc4ccccc4n3)C(=O)C2=CN1Cc1ccccc1 (stereo not given)	19%[14.2 µM]	x	x	x	x
SMILES	Marburg entry inh	AMA1 RON2 block	Lassa entry inh	Shiga toxin inh	CHX counter
COc1ccc(Nc2nc(N)nc(CSC(=S)N3CCCCC3C)n2)cc1 (stereo not given)	u	-19%	7.1µM*	65*	28*
O=C1c2ccccc2CCC1C(O)c1ccccn1 (stereo not given)	12%	1%	14%	46	39*
O=C(NCC(=O)N1CCN(c2ccccc2)CC1)c1ccccc1	12%[46.1 µM]	-1%	12%[46.1 µM]	53*	11*
COC(=O)c1ccc(C)cc1	x	16%	x	x	x
N=C1C(c2nc3ccccc3[nH]2)=C(O)CN1C1CCCCC1	17%	48%	15%	55*	31*
COc1ccc(-c2cc(N3C(=O)Nc4ccccc4N3O)n[nH]2)cc1OC	-1%	-11%	u	19	13*
CCOc1ccc(-c2cc(C(=O)NCCCN3CCOCC3)c3ccccc3n2)cc1	x	-6%	x	40	23*
Cc1ccc(SC[C@H](c2ccccc2)N2CCN(C)CCC2=O)cc1	x	-13%	x	97*	44*
CSc1cccc(NC(=O)C(=O)NCc2ccccc2)c1	8%[46.1 µM]	10%	-5%[46.1 µM]	5	-1
COc1cccc(-c2nc(=S)c3c(o2)CCCC3)c1	x	16%	x	120*	42*
COc1ccc(NS(=O)(=O)c2cc(NC(=O)c3ccco3)ccc2N2CCCCC2)cc1	14µM*	-10%	u	17	8
COc1ccccc1OCC(=O)Nc1nc(C)c(C)s1	u	0%	13µM*	91*	27*
